Compounds with a hit are over-represented: about 2.8% of the library has one in this group of screens.
POLI inh = qHTS for Inhibitors of Polymerase Iota. DNA polymerase iota (Homo sapiens), Q9UNA4. Pol iota fluorescent replication assay, 10 min. Potency, µM (series often up to 115 µM), usual class: inhibitors. 390,000 compounds, 1% hits
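Fluorescent replication assay read twice, at 0 min and 10 min after adding 50 nM (final) substrate. Enzyme (10 nM) and compounds were first incubated 15 min at room temperature; enzyme-free buffer wells were negative controls.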
WRN inhibitor = qHTS for Inhibitors of WRN Helicase. WRN helicase unwinding, fluorescent forked duplex, kinetic. Potency, µM (doses to about 114 µM), most hits filed as inhibitors. 360,000 compounds, 0.46% hits. AID 651768, 2012; note: nearly all actives have a fitted effect of over 55% in size
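Fluorescence dequenching readout, ex 525 nm/em 598 nm, kinetic mode: forked duplex DNA (100 nM final) with adjacent fluorophore and quencher unwound by WRN (20 nM final) with 2 mM ATP. Compound preincubation 15 min, room temperature.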
PI5P4Ka inh = qHTS for Inhibitors of phosphatidylinositol 5-phosphate 4-kinase (PI5P4K). 330,000 compounds, 1.2% hits. max response, %. PI5P4Kalpha enzyme, ADP-Glo luminescence, 60 min; hits give low values. AID 652105, 2013. Phosphatidylinositol 5-phosphate 4-kinase type-2 alpha (Homo sapiens), P48426; active = max response of -50% or lower; inconclusive = between -30% and -50%; inactive = -30% or higher; note: value at the top dose of about 77 µM
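Single end-point luminescence (ADP-Glo) quantified ADP from PI5P4Kalpha turnover; ATP 5 microM final, 1 h at RT, 0.1% CHAPS and 0.28 mM EGTA in HEPES pH 7.4.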
POLH inh = qHTS for Inhibitors of Polymerase Eta; recombinant Pol eta, fluorescent DNA replication assay; 390,000 compounds, 1.2% hits; Potency, µM (doses to about 114 µM), most hits filed as inhibitors; DNA polymerase eta (Homo sapiens), Q9Y253
Target sequence (Q9Y253 whole entry, looked up): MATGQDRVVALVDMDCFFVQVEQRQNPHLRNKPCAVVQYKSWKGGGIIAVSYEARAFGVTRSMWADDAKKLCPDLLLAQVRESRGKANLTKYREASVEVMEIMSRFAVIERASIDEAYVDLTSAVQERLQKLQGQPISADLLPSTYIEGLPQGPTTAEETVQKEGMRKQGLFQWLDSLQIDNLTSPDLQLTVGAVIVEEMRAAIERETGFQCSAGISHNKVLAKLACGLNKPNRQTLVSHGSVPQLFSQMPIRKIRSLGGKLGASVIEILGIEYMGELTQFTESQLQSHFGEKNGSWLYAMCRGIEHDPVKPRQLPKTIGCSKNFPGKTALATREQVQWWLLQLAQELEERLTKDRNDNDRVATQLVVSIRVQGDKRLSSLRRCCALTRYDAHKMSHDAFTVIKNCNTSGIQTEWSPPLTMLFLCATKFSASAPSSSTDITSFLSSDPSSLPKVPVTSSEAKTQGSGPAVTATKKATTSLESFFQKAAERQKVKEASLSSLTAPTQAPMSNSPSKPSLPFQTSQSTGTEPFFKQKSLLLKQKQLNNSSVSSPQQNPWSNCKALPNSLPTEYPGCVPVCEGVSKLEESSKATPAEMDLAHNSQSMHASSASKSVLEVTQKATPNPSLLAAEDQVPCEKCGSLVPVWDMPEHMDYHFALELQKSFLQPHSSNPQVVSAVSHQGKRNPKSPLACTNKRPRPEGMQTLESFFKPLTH
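Pol eta at 10 nM preincubated with compounds 15 min at room temperature; reaction started with fluorescent substrate (50 nM final) and read kinetically at 0 and 10 min.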
Pol kappa inh = qHTS for Inhibitors of Polymerase Kappa | DNA polymerase kappa (Homo sapiens), Q9UBT6 | purified Pol kappa, fluorescent DNA synthesis assay, 10 min | Potency, µM (titrated, usually from 107 µM), usual class: inhibitors | 400,000 compounds, 0.53% hits | AID 588579, 2011
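Kinetic fluorescence readout at 0 and 10 min followed reaction start with substrate at 50 nM final. Beforehand, enzyme (10 nM Pol kappa) stood 15 min with compound at room temperature; buffer-only wells were negative controls.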
POLB inh = qHTS Assay for Inhibitors of DNA Polymerase Beta; P06746; Pol beta primer extension/strand displacement, fluorescence kinetic; Potency, µM (series often up to 114 µM), most hits filed as inhibitors; 340,000 compounds, 1.3% hits; AID 485314, 2010
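Kinetic readout of DNA synthesis with strand displacement by Pol beta. Compound and 10 nM enzyme sit 15 min at room temperature; 50 nM substrate starts the reaction, read immediately and at 10 min.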
Hits are given with their value; 0 = inactive; ? = inconclusive; - = no result given; [ ] = dose if it differs, or a comment. Unless noted, calls come from the whole dose curve; as a rule, active = well fitted curve in the direction sought with a large enough effect; inconclusive = small, poorly fitted or top-dose-only effect, or another doubt; inactive = no such curve, though single readings can be large; an effect the other way counts as inactive or inconclusive.

SMILES | POLI inh | WRN inhibitor | PI5P4Ka inh | POLH inh | Pol kappa inh | POLB inh
COc1cccc(/C=N/Nc2ccc([N+](=O)[O-])cc2)c1O | 0 | 0 | 0 | 0 | 0 | 45µM
O=[N+]([O-])c1ccc(/C=N/NC(=S)Nc2ccccc2)o1 | 0 | 0 | -60 | 0 | 0 | 0
CCC[n+]1c(C)sc2c3c(ccc21)CCCC3 | 0 | 0 | -55.4 | 0 | 0 | 0
CC(C)CCN1C(=O)c2ccccc2C1c1nnnn1C(C)C (stereo not drawn) | - | 0 | 0 | - | - | -
Cc1ccccc1Nc1nc(N)nc(COC(=O)/C=C/c2ccco2)n1 | 0 | 0 | 0 | 0 | 0 | ?
O=C1c2ccc(O)c(O)c2C(=O)c2c(O)ccc(O)c21 | - | - | - | - | 2.8µM | -
N[C@H](C(=O)O)c1ccc(O)c(C(=O)O)c1 | - | - | - | - | 0[19.4 µM] | -
O=C1CC(=O)N(C2CCCCC2)C(=O)N1c1ccccc1S(=O)(=O)Oc1ccccc1 | - | 0 | -64 | - | - | -
CC1=NNC(=O)/C1=C\c1cn(-c2ccccc2)nc1-c1ccc(F)cc1 | 25µM | 0 | 0 | 0 | 0 | 0
Nc1ccc(C(=O)Nc2ccc(Nc3ccncc3)cc2)cc1 | ? | 0 | 0 | 0 | 0 | 32µM
Cc1ccc([N+](=O)[O-])cc1NC(=O)C[n+]1ccccc1 | 0 | 0 | 0 | 0 | 0 | 0
COc1cccc(NS(=O)(=O)c2ccc3[nH]cc(C(=O)NCCc4ccccc4)c(=O)c3c2)c1 | 79µM | - | - | 0 | 0 | ?
CN(C)c1ccc(O)c2c1CC1CC3C(N(C)C)C(=O)C(C(N)=O)=C(O)[C@@]3(O)C(=O)C1=C2O (stereo partly drawn) | ? | 0 | 0 | 0 | ? | -
CCCCCCCCCCCCCCC(O)C[N+](C)(CCO)CCO (stereo not drawn) | 0 | ? | -72 | 0 | 0 | -
Cc1sc(C(C2C(=O)CC(C)(C)CC2=O)C2C(=O)CC(C)(C)CC2=O)cc1[N+](=O)[O-] | 16µM | 0[11.6 µM] | ? | 0 | 0 | 0
CN1C(=O)C(Cl)(Cl)C(=O)c2ccccc21 | ? | ? | -88.6 | 0 | 0 | 0
Cc1cccc(-n2ccnc2SCC(=O)Nc2nc3ccccc3s2)c1 | ? | - | - | 0 | 0 | ?
C#CCOc1ccc(Cl)cc1/C=C1/C(=O)ON=C1C | 0 | 0 | 0 | 0 | 0 | 0
CCOC(=O)c1c(NC(=O)/C=C/C(=O)O)sc(C)c1-c1ccc(C(C)(C)C)cc1 | ? | 0 | 0 | 22µM | 0 | ?
O=C(O)CSc1nnc(SCc2cccc3ccccc23)s1 | 0 | 0 | - | 0 | 0 | 89µM
Cc1c(NC(=O)/C(C#N)=C/c2ccc(-c3ccc(Cl)c(Cl)c3)o2)c(=O)n(-c2ccccc2)n1C | 0 | 0 | 0 | 0 | 0 | 0
COc1ccc(NC(=O)Cn2nnc(-c3nc(-c4ccncc4)no3)c2N)cc1OC | 0 | - | - | - | 0 | 79µM
CCCS(=O)(=O)N1CCCC(C(=O)Oc2ccc(OC)cc2)C1 (stereo not drawn) | 0 | 0 | 0 | 0 | 0 | 0
COc1cc(/C=N/NC(=O)COc2ccc(-n3cnnn3)cc2)ccc1OCC(N)=O | ? | 0 | 0 | 0 | ? | 16µM
CC1=C(C(=O)OCc2ccccc2)C(c2ccc(Cl)cc2)NC(=O)N1CCCCCC(=O)O (stereo not drawn) | ? | 0 | 0 | 0 | 0 | 0
SMILES | POLI inh | WRN inhibitor | PI5P4Ka inh | POLH inh | Pol kappa inh | POLB inh
CN(C(=O)CSc1n[nH]c(=O)[nH]c1=O)c1ccccc1 | 0 | 0 | 0 | 0 | 0 | -
COc1cccc(/C=C2\SC(=S)N(CCCC(=O)Nc3ccc(C(=O)O)cc3)C2=O)c1 | 0 | 0 | 0 | ? | 0 | 0
CCOC(=O)c1c(C)[nH]c(C)c1S(=O)(=O)N1CCC(C(=O)NCc2cccc(OC)c2)CC1 | 0 | - | - | 0 | 0 | 0
O=C(c1ccccc1)c1c(O)cc(-c2ccccc2)oc1=O | 0 | 0 | 0 | 0 | 0 | 15.8µM
Cc1cc(C(=O)Nc2sc3c(c2C#N)CCC3)no1 | ? | 0[11.6 µM] | - | 79µM | 0 | ?
CS(=O)(=O)c1ccc(S(=O)CC(=O)OCc2ccccc2)c([N+](=O)[O-])c1 (stereo not drawn) | 20µM | ? | 0 | 0 | 0 | 0
CC1=NN(C(N)=S)C(=O)C1N=Nc1c(Cl)cc([N+](=O)[O-])cc1Cl (stereo not drawn) | 0 | 0 | -57 | 0 | 0 | ?
CC(C)c1nn2c(=O)cc(COC(=O)CNC(=O)c3ccccc3Cl)nc2s1 | 0 | - | - | 0 | 0 | 0
COc1ccc(NC(=O)C(Cl)=C(Cl)Cl)cn1 | 0 | 0 | 0 | 0 | 0 | 0
Nn1cnnc1N/N=C/c1ccc(Cl)cc1Cl | 11.2µM | 0 | 0 | 0 | 0 | 0
O=C(CCCN1C(=O)S/C(=C/C=C/c2ccccc2)C1=O)Nc1ccc(C(=O)O)cc1 | ? | 0[11.6 µM] | 0 | 89.1µM | 0 | 0
Oc1ccc(/C=N/Nc2ccnc3cc(Cl)ccc23)c(O)c1O | ? | ? | -74 | ? | 45µM | 14µM
Cc1ccc(S(=O)(=O)Nc2ccc(O)c3ccccc23)c(C)c1 | ? | 50µM | 0 | 0 | 0 | 0
NC(=S)NNC(=O)c1cccc(Cl)c1 | 0 | 0 | 0 | 0 | 0 | 0
COCCOC(=O)c1[nH]c2c(c1C)C(=O)CC(c1ccccc1)C2 (stereo not drawn) | 0 | 0 | 0 | 0 | 0 | 0
COc1ccc(C(=O)CSc2nnc(CNC(=O)c3ccccc3F)n2C)cc1OC | 0 | 0 | 0 | 0 | 0 | 0
C(=C\c1ccco1)/C1=NN(c2ccccc2)C(c2ccco2)C1 (stereo not drawn) | 0 | ? | 0 | 0 | 0 | ?
O=C1CCNc2cc3ccccc3cc21 | 0 | ? | ? | ? | 0 | 25µM
COc1ccc(CC2NCCC3=CC(=O)CCC32)cc1O (stereo not drawn) | 56µM | - | - | 0 | ? | -
COc1cc(OC)c(NC2=CC(=O)C(=O)c3ccccc32)cc1Cl | 0 | 0 | 0 | ? | 0 | 0
O=C(CN1C(=O)NC2(CCCCC2)C1=O)Nc1ccccc1Cl | 89.1µM | 0 | 0 | 0 | 0 | 0
Cc1nc2ccc(S(=O)(=O)CCC(=O)Nc3ccc(F)cc3C)cc2s1 | 0 | - | - | 0 | 0 | 0
CCOC(=O)c1cc2c(=O)n3cccc(C)c3nc2n(C)c1=N | - | - | - | - | - | 79µM
CC(=O)Nc1ccc(S(=O)(=O)Nc2nc3nc(-c4ccccc4)cc(-c4ccccc4)n3n2)cc1 | ? | 0 | 0 | 0 | 79µM | 0
CC(C)Cn1c(/C=C/c2ccco2)nc2ccccc21 | 0 | 0 | ? | 0 | 0 | 28.2µM
COc1ccc(-c2noc(-c3ccc(NCc4cccnc4)c([N+](=O)[O-])c3)n2)cc1OC | 0 | - | - | 0 | 0 | ?
